This assay deals with AT4G31550 (Arabidopsis thaliana, UniProt Q9SV15 228-325). Description: DPI-ELISA; DPI-ELISA, streptavidin 384-well plate, 1-2 pmol biotinylated dsDNA per well, crude native E. coli extract, anti-His detection; buffer as in Brand et al. [46],; high values mean tight binding. Conditions: tags: C-terminal His (pET-DEST42); label: 5' biotin on forward strand; dsDNA, one strand shown. A general note: ELISA stands for enzyme-linked immunosorbent assay.
Sequence of AT4G31550 (Q9SV15 228-325): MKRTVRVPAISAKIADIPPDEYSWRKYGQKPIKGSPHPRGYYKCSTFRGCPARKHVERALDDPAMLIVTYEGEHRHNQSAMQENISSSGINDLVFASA
Regarding AAAAAATCCTTTTCTCTTTCTGTTTCAAAA, the binding signal turned out to be 0.575 ± 0.12 absorbance.

Take AAAAAAAGTTTGACCTTGGCGTTCGTAAAA: the binding signal is 3.5 ± 0.148 absorbance.

AAAAAATGCCCTTTTTATCTTTATGTAAAA: the binding signal was 0.65 ± 0.0707 absorbance.

In turn, AAAAAAGACACTCTAATTCCGTAGGCAAAA yielded a binding signal of 0.405 ± 0.0495 absorbance.

Regarding AAAAAAAATCTTAGCTCTATCTCATCAAAA, the binding signal stood at 0.68 ± 0.113 absorbance.

As to AAAAAATAGCGACTTCGACTCTCAGTAAAA, the binding signal turned out to be 0.76 ± 0.0707 absorbance.

In the case of AAAAAATACTCTTCCTCGTTCTTGGTAAAA, the binding signal worked out at 0.57 ± 0.127 absorbance.

Sequence AAAAAAGTATAACGTGTTGTTGACCGAAAA registered a binding signal of 3.455 ± 0.0212 absorbance.

As to AAAAAACTCGCGCTTGCATCTGTGCGAAAA, the binding signal stood at 0.555 ± 0.0636 absorbance.

AAAAAAGTCGTCACGCACGTGAATACAAAA gave a binding signal of 1.15 ± 0.0141 absorbance.

Sequence AAAAAATGGCTCGGGTTCCAAGGTTGAAAA displayed a binding signal of 0.645 ± 0.0919 absorbance.

Consider AAAAAACCGTATGTATATCTATATGTAAAA, for which the binding signal amounted to 0.42 ± 0.113 absorbance.

Take AAAAAAGGGTTTAGATGTCCTTCAAAAAAA: the binding signal amounted to 0.59 ± 0.099 absorbance.

In turn, AAAAAATTACTCCTAGCCCTCATTCAAAAA returned a binding signal of 1.36 ± 0.976 absorbance.

For AAAAAAGCCATCATGGTTAGTGTACAAAAA, the binding signal is 0.665 ± 0.148 absorbance.

Sequence AAAAAATTCGTTTTTCGTCTTTCATTAAAA registered a binding signal of 0.7 ± 0.156 absorbance.

Turning to AAAAAACTGCTTGCCCCTGTCTCCATAAAA, the binding signal was 0.67 ± 0.17 absorbance.

In turn, AAAAAAATGATTGCCAATGCTCGCAAAAAA came in with a binding signal of 0.73 ± 0.156 absorbance.

Consider AAAAAAGTCTAAGGACTTATAGCTGTAAAA, for which the binding signal was 1.65 ± 0.608 absorbance.

As to AAAAAATTCAGAGCTTCGAGGTTCCGAAAA, the binding signal was 0.66 ± 0.0707 absorbance.

Turning to AAAAAAGTCGTTACACGTATGCGTGCAAAA, the binding signal worked out at 1.5 ± 0.0566 absorbance.

Consider AAAAAATTTCTCCTTCTTTGTTCTTCAAAA, for which the binding signal was found to be 0.66 ± 0.141 absorbance.

The sequence AAAAAAAACAAAACCTCCTAATAGCGAAAA returned a binding signal of 0.42 ± 0.113 absorbance.

AAAAAAACCCGGCCGCCATGGTAGTAAAAA returned a binding signal of 0.7 ± 0.212 absorbance.

Take AAAAAAAGTATCAAAGCCTAGGGCTGAAAA: the binding signal was found to be 0.605 ± 0.205 absorbance.

For AAAAAACAACTTGGAGGATTTACAGCAAAA, the binding signal came to 0.73 ± 0.141 absorbance.

Sequence AAAAAATATCGGGCACGGTCTTGTCTAAAA gave a binding signal of 0.585 ± 0.0495 absorbance.

In turn, AAAAAAAGGGTGCTATTCGTCGACACAAAA displayed a binding signal of 0.63 ± 0.141 absorbance.

With AAAAAACAGGCCGATTCCGATCCCGGAAAA, the binding signal was 0.535 ± 0.0919 absorbance.

AAAAAACGTATTGATGTCTATTTCAAAAAA returned a binding signal of 0.575 ± 0.0919 absorbance.

Turning to AAAAAATTTGTTCGGGCTCATAACTGAAAA, the binding signal is 0.595 ± 0.148 absorbance.

In turn, AAAAAAAACTGTCGCCCCCGGCTGGCAAAA returned a binding signal of 0.545 ± 0.12 absorbance.

In the case of AAAAAATATTCCGCTTTTGGCTGAATAAAA, the binding signal came to 0.635 ± 0.0636 absorbance.

AAAAAACGGGATTCGAAACTTTTTGTAAAA yielded a binding signal of 0.54 ± 0.099 absorbance.

In turn, AAAAAACGCTTTCAGTTTTGATCTTAAAAA came in with a binding signal of 0.495 ± 0.0778 absorbance.

On to AAAAAACTAACCGTCGCAGGCGTGTGAAAA, for which the binding signal worked out at 0.715 ± 0.134 absorbance.

As for AAAAAACGGAAGATCGTGACTGCTAGAAAA, the binding signal came to 0.715 ± 0.0354 absorbance.

In the case of AAAAAAGCGGTAGATGCGCAACTGTGAAAA, the binding signal stood at 0.6 ± 0.127 absorbance.

(Values after publication PMC3795721, “Screening for Protein-DNA Interactions by Automatable DNA-Protein Interaction ELISA”.)
